# Measured values published in PubChem BioAssay (NCATS).
# Inconclusive results are not listed. Where a call stands in place of a potency, no number is given. Active and inactive are the calls of the source. Calls follow the shape of the dose curve; as a rule, active = well fitted curve in the direction sought with a large enough effect; inconclusive = small, poorly fitted or top-dose-only effect, or another doubt; inactive = no such curve, though single readings can be large; an effect the other way counts as inactive or inconclusive.
# Key:
# [1] = target: Aldehyde dehydrogenase, mitochondrial (Homo sapiens) (UniProt P05091); assay: qHTS for Inhibitors of the Aldehyde Dehydrogenase Family (ALDH2) Primary screen (AID 2061308); also: nearly all actives have a fitted effect of over 55% in size
# [2] = target: Retinaldehyde dehydrogenase 3 (Homo sapiens) (UniProt P47895); assay: qHTS for Inhibitors of the Aldehyde Dehydrogenase Family (ALDH1A3) Primary screen (AID 2061315)
Structure (SMILES),Potency [1],Potency [2]
O=C1Nc2ccccc2/C1=C/c1ccc[nH]1,inactive,inactive
Cc1ccc(-c2ccc(CNc3nc(-c4ccccc4C(C)C)nc4ccccc34)cc2)cn1,inactive,inactive
Cc1ccc(C)c(OCCn2c(CCNC(=O)C3CCCCC3)nc3ccccc32)c1,inactive,inactive
COc1ccc(C(=O)Nc2ccc(-c3nc4ccccc4[nH]3)cc2)cc1OC,inactive,inactive
O=C(Nc1nc(-c2ccccc2)cs1)c1ccccc1Cl,inactive,inactive
Cc1ccc(-c2cc(C(=O)NCC[S+](=O)([O-])O)c3ccccc3n2)cc1C,inactive,inactive
N=c1c2c(ccn1Cc1ccccc1)Oc1ccc3ccccc3c1C2c1ccccc1 (configuration not stated),inactive,inactive
O=C1Nc2ccccc2/C1=C\c1ccc(O)cc1,inactive,inactive
CCOc1ccccc1OCCNC(C)Cc1ccc(OC)c(S(N)(=O)=O)c1 (configuration not stated),inactive,inactive
O=C1c2ccccc2C(=O)N1c1ccc2ncccc2c1,inactive,inactive
Cc1ccc(NC(=O)c2cnn3c(C)cc(C)nc23)c(C)c1,inactive,inactive
O=C(Nc1ccc2ccccc2c1)Nc1nnc(-c2ccccc2F)s1,inactive,inactive
COCCNc1nc(C)nc2c1nc(-c1ccccc1)n2CCN(C)C,inactive,inactive
Cc1ccc(NS(=O)(=O)c2ccc3c(c2)CCN(C(=O)C(F)(F)F)C3)cc1C,inactive,inactive
COc1cc(O)c(C(CC(=O)N2CCC[C@H](C)C2)c2ccc3c(c2)OCO3)c(OC)c1 (some centres not stated),inactive,inactive
O=[N+]([O-])c1cccc(CSc2nc3ncc(Br)cc3[nH]2)c1,inactive,inactive
